The values that follow come from PubChem BioAssay AID453 (PCMD, 2006).

SMILES strings stand for the structures. Out of some 63,000 compounds screened, about 75 (0.1%) were called active. Rule as the data show it: active = inhibition above about 21%; inactive = the rest. Many of the other results were omitted from the sample, so actives are more common in it than they were.

This test concerns the target Cathepsin B (Homo sapiens) (UniProt P07858). Nature of the test: blockers of cathepsin B proteolysis – biochemical, fluorogenic substrate, primary screen (AID 453).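 Also: 0% = enzyme with no compound and 100% = no enzyme blank.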 The note with it: purified cathepsin B, fluorescence, hits give high values,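 tested at 10 µM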.
In the case of `COc1ccc(N2C(=O)C3CCCN3C2c2cccs2)cc1` (stereo unspecified), the inhibition is 2.37% (inactive).
For `CC(C)c1nc(-c2ccccn2)no1`, the inhibition is -4.78% (inactive).
The result for `CCOCCOC(=O)C1=C(C)N(C)C(=O)NC1c1ccccc1F` (stereo unspecified) reads 1.21% (inactive).
Take `COc1ccc(CCNC(=O)C2CCCN(Cc3nc(-c4cccc(Cl)c4)oc3C)C2)cc1OC` (stereo unspecified): the inhibition is 3.18% (inactive).
As for `COc1ccc(-c2nnc(SCC(=O)c3ccco3)n2-c2ccccc2)cc1`, the inhibition was 0.87% (inactive).
The result for `C=C(Br)CN1CCN(CC(=C)Br)CC1` reads 8.43% (inactive); that for `Cc1ccc(Nc2nc(CSc3nnnn3-c3ccccc3)cc(=O)[nH]2)cc1`, 1.57% (inactive).
Take `O=C1c2cccc3cccc(c23)N1CN1CCN(c2ccccn2)CC1`: the inhibition is 2.14% (inactive).
The same measure for `Cc1ccccc1C(OCC(O)CN1CCCCC1CCO)c1ccccc1` (stereo unspecified): 2.98% (inactive); for `Cc1cc(NC(=O)Nc2ccccc2)n(-c2ccccc2)n1`: 0.02% (inactive); for `COc1ccccc1CNC(=O)CCCNS(=O)(=O)c1cccc2nsnc12`: 3.57% (inactive).
The result for `CCCCOC(=O)Nc1nccs1` reads 2.38% (inactive).
The result for `COc1cccc(-c2nnc(NC(=O)c3ccc(S(=O)(=O)N(CC(C)C)CC(C)C)cc3)o2)c1` reads 3.9% (inactive); that for `CCOC(=O)c1c(NC(=O)CSc2nnc(CN3CCOCC3)n2C)sc2c1CCCC2`, -0.13% (inactive).
As to `CCCOc1ccc(/C(O)=C2/C(=O)C(=O)N(CCN(C)C)C2c2ccc(OC)c(OC)c2)cc1` (stereo unspecified), the inhibition is 0.77% (inactive).
The result for `O=C(CSc1nnnn1C1CCCC1)Nc1ccc2c(c1)OCCO2` reads -2.88% (inactive); that for `CSc1nsc(SC)c1NC(=O)OC1CCCCC1`, 2.76% (inactive).
The result for `Nc1nonc1-c1noc(-c2ccc(Br)o2)n1` reads 25% (active); that for `O=C(COc1ccc(Cl)cc1)Nc1ccccc1CO`, -0.12% (inactive).
As for `CCOc1ccc(NC(=O)CCC(=O)n2nc(C)cc2C)cc1`, the inhibition was 8.67% (inactive).
For `CCCCN=C(N)/C(C(=O)OCC)=C(\O)c1ccc(OC)cc1`, the inhibition is -2.85% (inactive).
Turning to `CCCCC(CCC(=O)Nc1ccc(C(=O)OCC)cc1)C(=O)O` (stereo unspecified), the inhibition is -0.09% (inactive).
Consider `Cc1cccc(N2C(=O)SC(N(CC(=O)O)c3cccc(C)c3)C2=O)c1` (stereo unspecified), for which the inhibition was 8.43% (inactive).
The result for `O=C(c1cccc(C(=O)N2CCc3ccccc32)n1)N1CCc2ccccc21` reads 3.59% (inactive); that for `C=CCOc1nc2c(c(=O)n(C)c(=O)n2C)n1Cc1ccc(Cl)cc1Cl`, 0.74% (inactive); that for `Cc1ccccc1CSc1nnc(Cn2c(=O)sc3ccccc32)n1C`, 1.64% (inactive).
The same measure for `Cc1ccc(C(C(=O)NC2CCCCC2)N(C(=O)c2csnn2)C2CC2)o1` (stereo unspecified): 4.47% (inactive).
The same measure for `CCOc1cccc(-c2nn3c(-c4ccccn4)nnc3s2)c1`: 0.42% (inactive); for `O=C(C1CCN(S(=O)(=O)c2cnc[nH]2)CC1)N1CCN(Cc2ccc3c(c2)OCO3)CC1`: 5.41% (inactive).
`O=C(CCSc1ccccc1)NCCSc1ccccn1`: the inhibition was 5.87% (inactive).
The same measure for `CN1CCN(c2nc3c(c(=O)[nH]c(=O)n3C)n2Cc2cccc3ccccc23)CC1`: 5.25% (inactive); for `Cc1nc2c(-c3ccc(F)cc3)c(C)nn2c(C)c1CCC(=O)N1CCN(c2ccccn2)CC1`: -0.57% (inactive).
The result for `CC1=C2C(=O)OC(c3ccoc3)C2(C)CCC1` (stereo unspecified) reads 0.12% (inactive); that for `O=C(NCc1ccccn1)c1cnc2sccn2c1=O`, -2.74% (inactive); that for `COc1ccccc1NC(=O)CSc1nnc(Cc2cccn2C)n1-c1ccc(F)cc1`, 2.97% (inactive).
The result for `C=CCn1c(C2CC(=O)N(c3ccc(C)cc3)C2)nc2ccccc21` (stereo unspecified) reads -1.25% (inactive).
Regarding `O=CN1CCN(C2CC(=O)N(c3ccc4c(c3)OCO4)C2=O)CC1` (stereo unspecified), the inhibition is -5.45% (inactive).
The same measure for `CCOc1ccc2[nH]c(=O)c(CN(CCCO)C(C)=O)cc2c1`: 2.29% (inactive); for `COc1ccc(C2CC(c3ccccc3)Nc3ncnn32)cc1` (stereo unspecified): 7.13% (inactive).
The result for `CCOc1ccc(/C(O)=C2/C(=O)C(=O)N(Cc3cccnc3)C2c2ccc(N(C)C)cc2)c(C)c1` (stereo unspecified) reads 1.4% (inactive); that for `COc1ccc(C)c(Cn2c(-c3nonc3N)nc3ccccc32)c1`, 45.2% (active).
The same measure for `O=C(CN1CCN(c2ncc(C(F)(F)F)cc2Cl)CC1)Nc1ccc2c(c1)OCO2`: 10.7% (inactive); for `O=C1N=C(N2CCOCC2)CS1`: 3.2% (inactive).
Regarding `CC(=O)C1=C(O)C(=O)N(c2ccc(S(N)(=O)=O)cc2)C1c1ccccc1F` (stereo unspecified), the inhibition is -1.52% (inactive).
As for `Cn1c(=O)oc2cc(S(=O)(=O)N3CCC(C(=O)Nc4ccc(OC(F)(F)F)cc4)CC3)ccc21`, the inhibition was 1.08% (inactive).
The same measure for `Cc1cc(NC(=O)CCC(=O)N(c2ccccc2)C(C(=O)NC2CCCC2)c2ccncc2)no1` (stereo unspecified): 0.19% (inactive); for `O=c1oc2c(CN3CCCCC3)c(O)ccc2c2c1CCCCC2`: -33.1% (inactive).
In the case of `Cc1nnc(N(Cc2ccco2)C(=O)c2ccno2)s1`, the inhibition is -4.93% (inactive).
For the molecule `CC1(C)CC(=O)C(C2=NC(C)(C)Cc3ccccc32)=C(O)C1`, the inhibition was 0.19% (inactive).
The result for `Cc1ccccc1C(=O)Nc1cccc(-c2nnc(SCC(=O)O)n2C)c1` reads 0.46% (inactive).
Consider `Cc1cc(N=CC2=C(O)CCCC2=O)no1`, for which the inhibition is -1.03% (inactive).
On to `CCCN1CCN(C(=O)Cn2ncc3ccccc32)CC1`, for which the inhibition was 0.47% (inactive).
The same measure for `CCOC(=O)N1CCN(S(=O)(=O)c2cc3c(cc2C)NC(=O)CO3)CC1`: 1.1% (inactive).
The result for `COc1ccc(/C(O)=C2/C(=O)C(=O)N(CCCN(C)C)C2c2ccccc2)cc1OC` (stereo unspecified) reads 0.7% (inactive); that for `CCOc1ccccc1C1NC(=O)NC(C)=C1C(=O)OCc1ccco1` (stereo unspecified), 2.19% (inactive); that for `CCn1c(COc2ccccc2)nnc1SCC(=O)Nc1ccc2c(c1)OCCO2`, 1.14% (inactive).
The same measure for `COc1cc(C2C(C(=O)c3sc(C)nc3C)=C(O)C(=O)N2CCN(C)C)cc(OC)c1OC` (stereo unspecified): 4.44% (inactive); for `Cn1c2c(c(=O)n(C)c1=O)CN(Cc1ccco1)CN2`: 2.04% (inactive).
As for `CCOC(=O)c1ccc(Nc2cc(C)nc3nc(C)nn23)cc1`, the inhibition is -3.59% (inactive).
The result for `CCn1c(CSc2nncn2-c2ccc(OC)cc2)nc2cc(S(=O)(=O)N(C)C)ccc21` reads 5.16% (inactive).
Consider `O=C(COC(=O)C12CC3CC(CC(C3)C1)C2)NCc1ccco1`, for which the inhibition was -3.05% (inactive).
